SMILES strings stand for the structures. Values without a mark were called inactive. Unless noted, the call rests on the fitted dose curve; in most records, active means well fitted curve in either direction with a large enough effect (not every such curve was filed as active); inconclusive means small, poorly fitted or top-dose-only effect, or another doubt; inactive means flat fitted curve, though single readings scatter. Results filed as inconclusive are left out.

Glucocorticoid receptor (Homo sapiens), sequence (P04150 whole entry, looked up): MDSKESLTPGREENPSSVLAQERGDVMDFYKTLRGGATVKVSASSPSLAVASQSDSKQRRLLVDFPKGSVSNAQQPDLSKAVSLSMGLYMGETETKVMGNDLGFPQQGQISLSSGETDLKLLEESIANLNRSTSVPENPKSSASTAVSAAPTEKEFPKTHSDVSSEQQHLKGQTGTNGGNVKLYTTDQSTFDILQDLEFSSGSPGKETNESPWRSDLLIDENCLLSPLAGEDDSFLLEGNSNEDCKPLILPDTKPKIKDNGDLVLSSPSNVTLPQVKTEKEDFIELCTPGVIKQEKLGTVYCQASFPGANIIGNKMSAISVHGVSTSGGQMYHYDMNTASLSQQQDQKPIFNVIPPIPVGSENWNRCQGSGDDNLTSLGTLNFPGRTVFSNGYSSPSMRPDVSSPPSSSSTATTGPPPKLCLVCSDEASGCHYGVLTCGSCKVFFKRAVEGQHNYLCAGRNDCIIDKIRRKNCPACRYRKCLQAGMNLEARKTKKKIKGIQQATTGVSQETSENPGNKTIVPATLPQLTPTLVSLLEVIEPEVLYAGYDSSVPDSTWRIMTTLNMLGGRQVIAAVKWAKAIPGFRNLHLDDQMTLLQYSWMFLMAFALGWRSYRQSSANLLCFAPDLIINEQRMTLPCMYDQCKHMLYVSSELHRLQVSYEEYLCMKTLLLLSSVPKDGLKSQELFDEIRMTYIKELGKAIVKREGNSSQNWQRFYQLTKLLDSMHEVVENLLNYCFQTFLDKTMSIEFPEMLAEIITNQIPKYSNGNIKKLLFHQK

System in the first assay: not listed separately
Briefly: NFAT Signaling Pathway (AID 444).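 Further: carbachol stimulus at about its EC50 of 1 µM final; on the % scale 0 is the no-effect control and ±100 the full control effect.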 The settings on record: Jurkat NFAT-bla M1, carbachol, beta-lactamase ratio, 5 h; at 7.69 µM (top of the series) unless noted. A digest of the protocol: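 Read-out: CCF4 FRET ratio (460 nm/530 nm) after 1 h RT dye loading, used for %activity and AC50 from titration series. Cells: Jurkat NFAT-β-lactamase/M1 line, treated with compound plus 1 uM carbachol for 5 h, 37 °C.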
Turning to `COc1ccc(CNc2ncncc2-c2ccccc2OC)c(OC)c1`, the activity change, negative = inhibition was -12.1%.

Turning to `COc1ccc(Oc2ncc3nc(-c4ccc(F)cc4)c(=O)n(C[C@H]4CCCO4)c3n2)cc1`, the activity change, negative = inhibition is 0.101%.

`CN(C)c1ncc2nc(CCc3ccccc3)c(=O)n(CCC#N)c2n1`: the activity change, negative = inhibition was -3.25%.

In the case of `CN(C)c1ncc2nc(CCc3ccccc3)c(=O)n(CCc3ccccc3)c2n1`, the activity change, negative = inhibition is -22.4%.

For the molecule `COc1ccc(CNc2cc(-c3cccc(NS(C)(=O)=O)c3)ncn2)c(OC)c1`, the activity change, negative = inhibition was -10.4%.

In the case of `CCNc1ncc2nc(CCc3ccccc3)c(=O)n(Cc3cccc(OC)c3)c2n1`, the activity change, negative = inhibition is -6.29%.

In the case of `O=c1c(CCc2ccccc2)nc2cnc(N3CCOCC3)nc2n1-c1ccccc1`, the activity change, negative = inhibition was 1.96%.

For the molecule `O=c1c(CCc2ccccc2)nc2cnc(N3CCNCC3)nc2n1Cc1cccs1`, the activity change, negative = inhibition is 3.16%.

Regarding `N#CCCn1c(=O)c(-c2cccc(C#N)c2)nc2cnc(Oc3cccc(Cl)c3)nc21`, the activity change, negative = inhibition is -6.45%.

On to `Cn1cc(-c2nc3cnc(N4CCNCC4)nc3n(C3CC3)c2=O)c2ccccc21`, for which the activity change, negative = inhibition is 28.9%.

Turning to `COc1ccccc1-c1ccc2ncnc(N3CCNCC3)c2c1`, the activity change, negative = inhibition is 5.04%.

As to `COCCn1c(=O)c(-c2ccccc2)nc2cnc(Oc3cccc(Cl)c3)nc21`, the activity change, negative = inhibition was -9.21%.

For `COc1ccccc1-c1nccc(NCc2cccs2)n1`, the activity change, negative = inhibition is -12.7%.

Consider `Clc1ccccc1-c1nc(-n2ccnc2)c2ccccc2n1`, for which the activity change, negative = inhibition is -17.9%.

Consider `COc1ccc(-n2c(=O)c(CCc3ccccc3)nc3cnc(OC)nc32)cc1`, for which the activity change, negative = inhibition was 0.705%.

With `COc1ccc(Oc2ncc3nc(-c4cccc(C#N)c4)c(=O)n(Cc4cccc(OC)c4)c3n2)cc1`, the activity change, negative = inhibition is -6.12%.

System in another assay: not listed separately
Briefly: Stat Signaling Pathway (AID 446).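 Further: ME-180 cervical cancer cells given 40 pM IL-6 alongside compound; SIE-controlled beta-lactamase reporter measured as 460/530 nm FRET emission ratio; on the % scale 0 is the no-effect control and ±100 the full control effect.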 The settings on record: ME-180 SIE beta-lactamase reporter, IL-6 stimulated, 5 h; series mostly up to 7.69 µM; activity, negative = inhibition: at the top concentration. The essentials: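 ME-180 cells carrying a SIE-driven beta-lactamase reporter are stimulated with 40 pM IL-6 for 5 h at 37C in the presence of compound. The 460/530 nm FRET substrate ratio is read after 2.5 h at RT. Data are normalised to 300 pM IL-6 and to 125 nM JAK inhibitor controls.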
As to `COc1ccc(Oc2ncc3nc(-c4cc(F)cc(F)c4)c(=O)n(C4CC4)c3n2)cc1`, the “activity, negative = inhibition” value was -8.21%.

On to `O=c1c(-c2ccccc2)nc2cnc(Oc3ccccc3)nc2n1C[C@H]1CCCO1`, for which the “activity, negative = inhibition” value was -8.83%.

With `COc1ccccc1-c1nccc(N2CCN(C)CC2)n1`, the “activity, negative = inhibition” value is 9.85%.

For `Cc1nc2cnc(N3CCN(C)CC3)nc2n(CCc2ccccc2)c1=O`, the “activity, negative = inhibition” value was -12.6%.

In the case of `COc1cccc(-c2cncnc2NCCN2CCOCC2)c1`, the “activity, negative = inhibition” value was 12.2%.

Consider `O=c1c(CCc2ccccc2)nc2cnc(Oc3ccccc3)nc2n1C1CC1`, for which the “activity, negative = inhibition” value is -20.3%.

For the molecule `c1ccc(CNc2nc(-c3cccnc3)nc3ccccc23)cc1`, the “activity, negative = inhibition” value was -6.68%.

As to `COc1cccc(Cn2c(=O)cnc3cnc(Nc4cccc(OC)c4)nc32)c1`, the “activity, negative = inhibition” value was -26.4%.

As to `COc1cccc(-c2ccc3ncnc(NCc4cnc(C)cn4)c3c2)c1`, the “activity, negative = inhibition” value is -20.6%.

`Cn1c(=O)c(-c2ccccc2)nc2cnc(N3CCOCC3)nc21`: the “activity, negative = inhibition” value was -7.68%.

As for `CN1CCN(c2ncc3nc(-c4cn(C)c5ccccc45)c(=O)n(C[C@H]4CCCO4)c3n2)CC1`, the “activity, negative = inhibition” value is -7.75%.

`COc1cccc(-c2nc(NC3CC3)c3ccccc3n2)c1`: the “activity, negative = inhibition” value is -0.39%.

Take `COc1ccc2[nH]cc(CCNc3ncnc4ccc(-c5ccoc5)cc34)c2c1`: the “activity, negative = inhibition” value was -19.4%.

On to `O=c1c(-c2cccc(F)c2)nc2cncnc2n1Cc1ccc(F)cc1`, for which the “activity, negative = inhibition” value was -6.71%.

Regarding `COc1ccccc1CNc1ncnc2ccc(-c3cccc(NS(C)(=O)=O)c3)cc12`, the “activity, negative = inhibition” value is -15.3%.

In the case of `COc1ccc(CNc2ncncc2-c2ccccc2OC)c(OC)c1`, the “activity, negative = inhibition” value is 4.21%.

As to `CN(C)c1ncnc2ccc(-c3cccc(NS(C)(=O)=O)c3)cc12`, the “activity, negative = inhibition” value was -17.4%.

`COc1ccc(Oc2ncc3nc(-c4ccc(F)cc4)c(=O)n(C[C@H]4CCCO4)c3n2)cc1`: the “activity, negative = inhibition” value is -16.7%.

With `CN(C)c1ncc2nc(CCc3ccccc3)c(=O)n(CCC#N)c2n1`, the “activity, negative = inhibition” value is -12%.

In the case of `CN(C)c1ncc2nc(CCc3ccccc3)c(=O)n(CCc3ccccc3)c2n1`, the “activity, negative = inhibition” value is -4.42%.

Turning to `COc1ccc(CNc2cc(-c3cccc(NS(C)(=O)=O)c3)ncn2)c(OC)c1`, the “activity, negative = inhibition” value is -22.4%.

As to `O=c1c(CCc2ccccc2)nc2cnc(Nc3ccccc3)nc2n1C[C@H]1CCCO1`, the “activity, negative = inhibition” value was 22.4%.

In the case of `CCNc1ncc2nc(CCc3ccccc3)c(=O)n(Cc3cccc(OC)c3)c2n1`, the “activity, negative = inhibition” value is -8.37%.

As to `CN(Cc1ccco1)c1nc(-c2ccccc2C(F)(F)F)nc2ccccc12`, the “activity, negative = inhibition” value was 12.6%.

Take `O=c1c(CCc2ccccc2)nc2cnc(N3CCOCC3)nc2n1-c1ccccc1`: the “activity, negative = inhibition” value was 2.46%.

For the molecule `N#CCCn1c(=O)c(-c2cccc(C#N)c2)nc2cnc(Oc3cccc(Cl)c3)nc21`, the “activity, negative = inhibition” value is 8.23%.

For the molecule `COc1ccccc1-c1ccc2ncnc(N3CCNCC3)c2c1`, the “activity, negative = inhibition” value was 4.49%.

`COCCn1c(=O)c(-c2ccccc2)nc2cnc(Oc3cccc(Cl)c3)nc21`: the “activity, negative = inhibition” value is -7.25%.

Regarding `COc1ccccc1-c1nccc(NCc2cccs2)n1`, the “activity, negative = inhibition” value was 13.5%.

As to `Clc1ccccc1-c1nc(-n2ccnc2)c2ccccc2n1`, the “activity, negative = inhibition” value was -4.99%.

Turning to `COc1ccc(-n2c(=O)c(CCc3ccccc3)nc3cnc(OC)nc32)cc1`, the “activity, negative = inhibition” value is -9.77%.

For `COc1ccc(Oc2ncc3nc(-c4cccc(C#N)c4)c(=O)n(Cc4cccc(OC)c4)c3n2)cc1`, the “activity, negative = inhibition” value is -10.8%.

Consider `N#Cc1cccc(-c2nc(NCCN3CCOCC3)c3ccccc3n2)c1`, for which the “activity, negative = inhibition” value is -10.8%.

The next assay has as its target Glucocorticoid receptor (Homo sapiens) (UniProt P04150). Briefly: GR-GFP Redistribution (AID 450;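 active means compounds whose dose series gives a full or clear partial fitted curve of increased nuclear translocation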; further: potency means the concentration at half of the fitted maximal effect). The settings on record: U2OS GR-GFP nuclear translocation, laser cytometry, 2 h.
In the case of `Cc1cccc(CNc2ncncc2-c2ccccc2CN(C)C)c1`, the Potency is more than 46 µM.

Take `COc1ccc(Oc2ncc3nc(-c4cc(F)cc(F)c4)c(=O)n(C4CC4)c3n2)cc1`: the Potency is more than 9.22 µM.

As to `O=c1c(-c2ccccc2)nc2cnc(Oc3ccccc3)nc2n1C[C@H]1CCCO1`, the Potency was more than 9.22 µM.

Regarding `COc1ccccc1-c1nccc(N2CCN(C)CC2)n1`, the Potency was more than 46 µM.

Consider `Cc1nc2cnc(N3CCN(C)CC3)nc2n(CCc2ccccc2)c1=O`, for which the Potency is more than 9.22 µM.

As to `COc1cccc(-c2cncnc2NCCN2CCOCC2)c1`, the Potency was more than 46 µM.

In the case of `O=c1c(CCc2ccccc2)nc2cnc(Oc3ccccc3)nc2n1C1CC1`, the Potency is more than 9.22 µM.

As to `CCNc1ncc2ncc(=O)n(Cc3ccc(F)cc3)c2n1`, the Potency was more than 9.22 µM.

As to `c1ccc(CNc2nc(-c3cccnc3)nc3ccccc23)cc1`, the Potency is more than 46 µM.

Turning to `COc1cccc(Cn2c(=O)cnc3cnc(Nc4cccc(OC)c4)nc32)c1`, the Potency is more than 9.22 µM.

Regarding `COc1cccc(-c2ccc3ncnc(NCc4cnc(C)cn4)c3c2)c1`, the Potency was more than 46 µM.

Take `Cn1c(=O)c(-c2ccccc2)nc2cnc(N3CCOCC3)nc21`: the Potency was more than 9.22 µM.

As to `CN1CCN(c2ncc3nc(-c4cn(C)c5ccccc45)c(=O)n(C[C@H]4CCCO4)c3n2)CC1`, the Potency was more than 46 µM.

For the molecule `COc1cccc(-c2nc(NC3CC3)c3ccccc3n2)c1`, the Potency is more than 46 µM.

Turning to `COc1ccc2[nH]cc(CCNc3ncnc4ccc(-c5ccoc5)cc34)c2c1`, the Potency was more than 46 µM.

Regarding `O=c1c(-c2cccc(F)c2)nc2cncnc2n1Cc1ccc(F)cc1`, the Potency was more than 9.22 µM.

With `COc1ccccc1CNc1ncnc2ccc(-c3cccc(NS(C)(=O)=O)c3)cc12`, the Potency was more than 46 µM.

As for `COc1ccc(CNc2ncncc2-c2ccccc2OC)c(OC)c1`, the Potency is more than 46 µM.

Regarding `COCCn1c(=O)c(-c2cccs2)nc2cnc(Oc3ccccc3)nc21`, the Potency was more than 9.22 µM.

Consider `CN(C)c1ncnc2ccc(-c3cccc(NS(C)(=O)=O)c3)cc12`, for which the Potency was more than 46 µM.

Regarding `COc1ccc(Oc2ncc3nc(-c4ccc(F)cc4)c(=O)n(C[C@H]4CCCO4)c3n2)cc1`, the Potency is more than 9.22 µM.

For the molecule `CN(C)c1ncc2nc(CCc3ccccc3)c(=O)n(CCC#N)c2n1`, the Potency is more than 9.22 µM.

As to `CN(C)c1ncc2nc(CCc3ccccc3)c(=O)n(CCc3ccccc3)c2n1`, the Potency is more than 9.22 µM.

On to `COc1ccc(CNc2cc(-c3cccc(NS(C)(=O)=O)c3)ncn2)c(OC)c1`, for which the Potency is more than 46 µM.

As to `O=c1c(CCc2ccccc2)nc2cnc(Nc3ccccc3)nc2n1C[C@H]1CCCO1`, the Potency was more than 9.22 µM.

With `CCNc1ncc2nc(CCc3ccccc3)c(=O)n(Cc3cccc(OC)c3)c2n1`, the Potency is more than 9.22 µM.

As to `COCCn1c(=O)c(-c2cc(F)cc(F)c2)nc2cnc(N3CCN(C)CC3)nc21`, the Potency is more than 9.22 µM.

With `COc1ccccc1CNc1cc(-c2ccccc2CN(C)C)ncn1`, the Potency was more than 46 µM.

Consider `CN(Cc1ccco1)c1nc(-c2ccccc2C(F)(F)F)nc2ccccc12`, for which the Potency is more than 46 µM.

Regarding `O=c1c(CCc2ccccc2)nc2cnc(N3CCOCC3)nc2n1-c1ccccc1`, the Potency is more than 9.22 µM.

With `O=c1c(CCc2ccccc2)nc2cnc(N3CCNCC3)nc2n1Cc1cccs1`, the Potency was more than 9.22 µM.

Turning to `N#CCCn1c(=O)c(-c2cccc(C#N)c2)nc2cnc(Oc3cccc(Cl)c3)nc21`, the Potency is more than 9.22 µM.

For `Cn1cc(-c2nc3cnc(N4CCNCC4)nc3n(C3CC3)c2=O)c2ccccc21`, the Potency is more than 9.22 µM.

As for `COc1ccccc1-c1ccc2ncnc(N3CCNCC3)c2c1`, the Potency was more than 46 µM.

Regarding `COCCn1c(=O)c(-c2ccccc2)nc2cnc(Oc3cccc(Cl)c3)nc21`, the Potency is more than 9.22 µM.

For the molecule `COc1ccccc1-c1nccc(NCc2cccs2)n1`, the Potency was more than 46 µM.

`Clc1ccccc1-c1nc(-n2ccnc2)c2ccccc2n1`: the Potency is more than 46 µM.

With `COc1ccc(-n2c(=O)c(CCc3ccccc3)nc3cnc(OC)nc32)cc1`, the Potency is more than 9.22 µM.

With `COc1ccc(Oc2ncc3nc(-c4cccc(C#N)c4)c(=O)n(Cc4cccc(OC)c4)c3n2)cc1`, the Potency was more than 9.22 µM.

As to `N#Cc1cccc(-c2nc(NCCN3CCOCC3)c3ccccc3n2)c1`, the Potency is more than 46 µM.

The record behind these values is PubChem BioAssay (NCATS).
